TDP1 cell CPT = qHTS for Inhibitors of human tyrosyl-DNA phosphodiesterase 1 (TDP1): qHTS in cells in presence of CPT | chicken DT40 Tdp1-/-;hTDP1 cells + 20 nM CPT, ATP luminescence, 48 h | Potency, µM (series often up to 46.2 µM), inactives show top-dose activity change, negative = growth inhibition, most hits filed as inhibitors | 12% of 420,000 active | AID 686979, 2013; note: nearly all actives have a fitted effect of over 55% in size
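Chicken DT40 Tdp1-/- cells stably complemented with human TDP1 were seeded at 400 cells/well in medium containing 20 nM camptothecin, exposed to pin-transferred compounds, and grown at 37 °C for at least 48 hr. Viability was read as ATP luminescence.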
HT1080-NT tox = qHTS for induction of synthetic lethality in tumor cells producing 2HG: qHTS for the HT-1080-NT fibrosarcoma cell line. HT-1080-NT fibrosarcoma viability, CellTiter-Glo ATP luminescence, 48 h. 1.6% of 360,000 active. AID 686970, 2013. Potency, µM (top dose mostly 46.1 µM), for the others: at the top dose activity, negative = less viability, usual class: cytotoxic;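 note: NT is the 2HG producing partner of a matched IDH1 knockdown line; 0% = DMSO-treated cells and -100% = media-only wells without cells; nearly all actives have a fitted effect of over 55% in size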
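Compounds were tested in concentration-response format on HT-1080-NT cells for 48 hours at 37 degrees C. Cell viability came from CellTiter-Glo luminescence; curves were classified by r2, response magnitude and activity.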
KB-V1 cytotox = qHTS assay for MDR1-selective chemotherapeutics: Primary screen using the drug-selected MDR subline cells KB-V1 | KB-V1 MDR cells viability, CellTiter-Glo, 72 h | Potency, µM (series often up to 46.1 µM), usual class: cytotoxic | 3.4% of 400,000 active | AID 1347076, 2019; note: nearly all actives have a fitted effect of over 60% in size
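KB-V1 cells (P-gp-expressing MDR subline of KB-3-1) in phenol-red-free DMEM with 10% FBS were exposed to library compounds over a concentration series for 72 h at 37 degrees C. Viability read by CellTiter-Glo luminescence; concentration-effect curves fitted after normalization.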
KB-3-1 cytotox = qHTS assay for MDR1-selective chemotherapeutics: Primary screen using the parental adenocarcinoma cell KB-3-1; KB-3-1 viability, CellTiter-Glo ATP luminescence, 72 h; Potency, µM (series often up to 46.1 µM), most hits filed as cytotoxic; 1.4% of 400,000 active; note: nearly all actives have a fitted effect of over 60% in size
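KB-3-1 parental drug-naive adenocarcinoma cells in DMEM/10% FBS, incubated 72 h at 37 C with pin-transferred compounds across a concentration series. Viability by CellTiter-Glo luminescence; concentration-response curves fitted after normalization.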
DT40 TDP1 no CPT = qHTS for Inhibitors of human tyrosyl-DNA phosphodiesterase 1 (TDP1): qHTS in cells in absence of CPT; AID 686978, 2013; 15% of 420,000 active; Potency, µM (series often up to 46.2 µM), inactives show at the top dose activity change, negative = growth inhibition, actives largely listed as inhibitors; DT40 Tdp1-/- hTDP1 cells, no CPT, ATP luminescence, 48 h; note: nearly all actives have a fitted effect of over 55% in size
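Compound effects on proliferation are scored in DT40 Tdp1-/-;hTDP1 cells in the absence of CPT. ATP levels (CellTiter-Glo luminescence) are recorded after a ≥48 hr, 37 °C incubation.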
HT1080 IDH1KD tx = qHTS for induction of synthetic lethality in tumor cells producing 2HG: qHTS for the HT-1080-IDH1KD cell line; 2% of 360,000 active; Potency, µM (doses to about 46.1 µM), inactives show top-dose activity, negative = toxicity, usual class: cytotoxic; HT-1080 IDH1 knockdown viability, ATP luminescence, 48 h;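 note: 0% = DMSO wells and -100% = cell-free medium wells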
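CellTiter-Glo luminescence after 48 h compound exposure at 37 degrees C of IDH1-knockdown HT-1080 cells in 5% FBS RPMI. %Activity scaled between DMSO wells and cell-free media wells, with curves fitted and assigned curve classes.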
Starred values were filed as active, the others as inactive; i = inactive; ? = inconclusive; / = not tested or not shown; [ ] = remark or other dose. Compounds with a hit are over-represented: about 19% of the library has one in this group of screens. Calls come from the whole dose curve; as a rule, active = well fitted curve in the direction sought with a large enough effect; inconclusive = small, poorly fitted or top-dose-only effect, or another doubt; inactive = no such curve, though single readings can be large; an effect the other way counts as inactive or inconclusive. Unless noted, % is set by controls: 0 for no effect and ±100 for the full control effect; potency is the fitted concentration of half-maximal effect.

SMILES | TDP1 cell CPT | HT1080-NT tox | KB-V1 cytotox | KB-3-1 cytotox | DT40 TDP1 no CPT | HT1080 IDH1KD tx
CCCc1nc2c3ccccc3ccn2c1CC(C)(C)C | 9.2µM* | ? | i | i | 21µM* | ?
CC(OC(=O)c1cccnc1Cl)C(=O)Nc1ccc2c(c1)OCO2 (stereo not given) | ? | 0% | i | i | 21µM* | 0%
CCOC(=O)c1ccc(N2C(=O)c3n[nH]c(C)c3C2c2ccccc2OC)cc1 (stereo not given) | 16µM* | / | i | i | 18µM* | /
CC(C)CSc1nc(N2CCOCC2)c2c(c1C#N)CC(C)(C)SC2 | ? | -4% | i | i | ? | -2%
CCOc1ccc(S(=O)(=O)N2CCOCC2)cc1NC(=O)C1=COCCO1 | 10% | 0% | ? | i | 4% | 1%
CC(C)c1c(C(=O)N/N=C/c2ccccc2OCc2c(F)cccc2Cl)nnn1-c1nonc1N | 5.8µM* | -20% | 16µM* | i | 2.3µM* | ?
CC1C(=O)C(C)C(c2cccs2)NC1c1cccs1 (stereo not given) | -13% | -5% | i | i | -11% | -5%
Cc1ccc(C)c(NC(=O)CN(C)C(=O)c2cc3c(s2)CCCCC3)c1 | ? | 5% | i | i | ? | -2%
CN(C)c1ncc2nc(-c3ccc(Cl)cc3)c(=O)n(C3CC3)c2n1 | -1% | / | / | / | 1% | /
Cc1cccc(NC(=O)CCN2C(=O)c3ccccc3S2(=O)=O)c1C | 5% | -1% | i | i | 1% | 14%
COc1ccc(N(C(=O)C2CCCCC2)S(=O)(=O)c2cccc3cccnc23)cc1 | 15% | -9% | ? | ? | -24% | -13%
CN(C)[C@@H]1C(=O)C(C(=O)NCN2CCCC2)=C(O)[C@@]2(O)C(=O)C3=C(O)c4c(O)cccc4[C@@](C)(O)C3C[C@@H]12 (stereo not given in full) | -15%[21.1 µM] | / | / | / | -1%[21.1 µM] | /
CC(=O)Nc1ccc(C(=O)CSc2cc(C)c3cccc(C)c3n2)cc1 | ? | -1% | 13µM* | ? | ? | -1%
CCn1c(CN(C)c2ccccc2)nc2ccccc21 | ? | -13% | ? | i | ? | -21%
Cc1ccc(F)cc1C(=O)N1CCCC(C)(C(=O)NS(=O)(=O)C2CC2)C1 (stereo not given) | ? | 24% | i | i | 2.6µM* | 19%
COc1ccc2cc3c(N)nn(C(=O)c4ccccc4[N+](=O)[O-])c3nc2c1 | 2.6µM* | -27% | ? | i | 2.3µM* | -14%
CC(C)(C)OC(=O)NCCCCCNC(=O)c1[nH]cnc1C(=O)N[C@@H](CCCCNC(=O)OC(C)(C)C)C(=O)OC(C)(C)C | 16µM* | ? | ? | i | 16µM* | -24%
N#CCC(=O)N/N=C\c1ccc(OC/C=C/c2ccccc2)cc1 | -10% | -2% | ? | i | 4% | 1%
O=C1CCC/C=C\C[C@H](CC(=O)N(CCO)Cc2ccccc2)C(=O)N2CCC[C@@H]2CO1 | -2% | 7% | i | i | -14% | 12%
